A selection: hits, their analogues and other compounds. The true share with any hit is near 3.6%.
GALC G270D act – enhancers of human galactocerebrosidase G270D mutant activity in cells | P54803 | 145M-Twi-hGALC-G270D cells (Twitcher mouse brain line with human GALC G270D), HMU-beta-Gal fluorescence, 48 h | Potency, µM (titrated, usually from 57.5 µM), usual class: activators | 0.1% of 45,000 active; further: potency means the concentration at half of the fitted maximal effect; 0% is about no effect; nearly all actives have a fitted effect of over 65% in size
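Fluorogenic HMU-b-Gal hydrolysis (0.1 mM final, pH 5.2 citrate-phosphate with 1 mg/mL sodium taurocholate; carbonate stop buffer) measures mutant GALC activity after compound treatment of live 145M-Twi Twitcher brain cells stably carrying human GALC-G270D, with wild-type GALC line alongside; activation sought.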
GPR32 ag – GPR32 (DRV1) agonism, beta-arrestin recruitment; O75388; CHO-K1 GPR32 beta-arrestin PathHunter luminescence, 90 min; zero percent set by DMSO-only wells; activation, % at 76.9 µM; 2.5% of 48,000 active; AID 1346428;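 active means activation of at least 60% and not above a set upper limit, about 1 call in 100 departs from these limits; inconclusive means activation of 40% to 60%, or above that upper limit; inactive means activation under 40%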; further: 0% is about no effect
Target sequence (O75388 whole entry, looked up): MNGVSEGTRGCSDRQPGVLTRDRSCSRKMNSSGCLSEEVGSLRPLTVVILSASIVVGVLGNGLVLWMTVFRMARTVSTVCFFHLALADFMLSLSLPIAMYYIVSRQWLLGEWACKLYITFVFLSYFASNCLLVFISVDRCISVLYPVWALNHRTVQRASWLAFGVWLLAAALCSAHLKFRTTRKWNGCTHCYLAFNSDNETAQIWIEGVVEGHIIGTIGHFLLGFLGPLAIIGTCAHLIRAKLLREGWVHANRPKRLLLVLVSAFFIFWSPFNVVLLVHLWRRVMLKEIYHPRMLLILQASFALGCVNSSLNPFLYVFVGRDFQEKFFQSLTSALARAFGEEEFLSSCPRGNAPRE
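Readings come from a cell-based beta-arrestin complementation format: CHO-K1 GPR32 stable cells (2,500/well) treated 90 min with compounds, then beta-Gal substrate added for 1 h before chemiluminescence imaging.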
NTMT1 inh – blocks human N-terminal methyltransferase 1 activity | Q9BV86 | NTMT1 MTase-Glo SAH luminescence, purified enzyme | Potency, µM (top dose mostly 114 µM), without a hit: at the highest dose activity change, negative = inhibition, actives largely listed as inhibitors | 2.5% of 59,000 active | AID 1645870;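 further: potency means the concentration at half of the fitted maximal effect; plate controls were DMSO vehicle for no effect and no enzyme for full effect; nearly all actives have a fitted effect of over 65% in size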
PTAP-TSG101 blk – inhibitors of HIV-1 PTAP binding to human TSG101, validation | Fluorescence polarization, FITC-PTAP peptide/Tsg101, 20 min | Potency, µM (series often up to 115 µM), actives largely listed as inhibitors | 44,000 tested, under 10 active | AID 1347069; further: potency means the concentration at half of the fitted maximal effect; 0% is about no effect
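FITC-labeled PTAP peptide (50 nM final) binding to Tsg101 binding domain (10 uM final) read by fluorescence polarization after 20 min at r.t. in HEPES pH 7.5 buffer. Actives by CRC class, <25 µM.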
GALK inhibitor – GALK (human) enzyme inhibition; recombinant GALK, Kinase-Glo ATP luminescence, 1 h; Potency, µM (doses to about 57.5 µM), without a hit: top-dose activity, negative = inhibition, usual class: inhibitors; 44,000 tested, under 10 active; AID 1347072; P51570;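 further: plate controls were full GALK reaction for no effect and reaction lacking GALK for full effect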
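Human GALK (5 nM) was incubated with 35 uM ATP and 100 uM galactose in 20 mM HEPES pH 8.0 with MgCl2, NaCl, DTT and BSA for 1 h at room temperature. Remaining ATP was measured by Kinase-Glo Plus luminescence.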
B2AR arrestin ag – beta-arrestin recruitment by human beta2-adrenergic receptor ligands. 44,000 tested, under 10 active. Potency, µM (series often up to 46.1 µM), usual class: activators. HTLA Tango cells, beta-arrestin recruitment, luciferase luminescence, 18 h. P07550. AID 1347077;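 further: potency means the concentration at half of the fitted maximal effect; 0% = DMSO and full agonism = EC100 isoproterenol or metaproterenol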
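Tango cells expressing recombinant beta2-AR and beta-arrestin were treated with compounds (up to 46 microM titration) in DMEM with 1% FBS for 18 hr at 37 degrees C. Beta-arrestin recruitment drove tTA-dependent luciferase, read by luminescence; curves were fitted and classed.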
Active calls of the source: *; i = inactive; ? = inconclusive; . = no result shown; ! = not confirmed by another sample; [ ] = remark or other dose. Unless noted, the call rests on the fitted dose curve; in most records, active means well fitted curve in the direction sought with a large enough effect; inconclusive means small, poorly fitted or top-dose-only effect, or another doubt; inactive means no such curve, though single readings can be large; an effect the other way counts as inactive or inconclusive.

SMILES	GALC G270D act	GPR32 ag	NTMT1 inh	PTAP-TSG101 blk	GALK inhibitor	B2AR arrestin ag
Cc1nc(Nc2cnn(C3CCNCC3)c2)nc2c1N(C)C(=O)c1cc3ccccc3cc1N2C	.	.	3%[57.5 µM]	.	.	.
COc1cc(-c2nc3ccc(Cl)cn3c2Nc2ccc3c(c2)OCCO3)ccc1O	i	-19	?	i	-6%	i
CCOC(=O)N1CCc2c(sc(NCc3ccc(OC)c(OC)c3OC)c2C(=O)Nc2ccc(OC)cc2OC)C1	i	86*	20%	i	1%	i
COc1cc(C(=O)Nc2ccc3nc4n(c(=O)c3c2)CCCCC4)cc(OC)c1OC	i	6	50µM*	i	7%	i
COc1ccccc1NC(=O)CSc1nnc(N)s1	i	25	0%	i	3%	i
O=C(Nc1cccc(Br)c1)Nc1nc2c(s1)CCCCCC2	i	113*	11%	i	1%	i
Cn1c(=O)c2c(nc(NCCc3ccccc3)n2Cc2ccc(Cl)cc2)n(C)c1=O	i	73*	17%	i	-2%	i
NC(=O)c1ccc(OCC2NC(=O)C3CCCN3C2=O)cc1 (stereo not drawn)	.	.	-8%[57.5 µM]	.	.	.
CCOc1ccc(NC(=O)Cn2c(=O)cc(C)c3c(C)nn(C)c32)cc1	i	18	0%	i	-1%	i
CCOc1ccc2ncc3c(-c4cccc(OC)c4)nn(-c4ccccc4)c3c2c1	i	14	89µM*	i	0%	i
O=c1c2sc3ccccc3c2n(Cc2ccccc2)c(=O)n1Cc1ccccc1	i	-3	4%	i	6%	i
O=C1CCCC2=C1C(c1cccc(F)c1)N=C(Nc1nc3ccccc3o1)N2 (stereo not drawn)	.	.	10%	.	.	.
Cc1ccc(NC(=O)c2ccc(C)c(S(=O)(=O)N3CCCCCC3)c2)cc1	i	39	-2%	i	-2%	i
CCCc1ccc(OCC(=O)Nc2sc3c(c2C(=O)OC)CCCCC3)cc1	i	-15	89µM*	i	0%	i
COc1cccc(C(=O)Nc2ccc([S+](=O)([O-])Nc3nccs3)cc2)c1O	.	.	12%	.	.	.
CCCc1cc(=O)[nH]c(Nc2cccc(Cl)c2Cl)n1	.	87*	.	i	3%	i
CC1COC2(OC3CC4C5CC(O[C@@H]6O[C@H](C)[C@@H](O[C@@H]7O[C@@H](C)[C@H](O)[C@@H](O)[C@H]7O)[C@H](O)[C@H]6O)C6CC(O)CCC6(C)C5CCC4(C)C3C2C)C(O)C1 (stereo partly drawn)	.	.	2%[12.6 µM]	.	.	.
CCN(Cc1ccccc1)C(=O)c1cc2c(=O)[nH]c3ccc(C)cc3c2s1	i	-6	89µM*	i	-4%	i
CCOc1ccc(C(=O)Nc2onc3c2CCCC3)cc1	i	39	?	i	12%	i
C[C@H]1CC(=O)Nc2cccc(-c3cnn(C(C)(C)C)c3)c2N1	.	.	-8%[57.5 µM]	.	.	.
COc1cc(-n2c(=O)c3ccccc3n(Cc3cccc(Cl)c3)c2=O)cc(OC)c1OC	i	-2	89µM*	i	0%	i
N[C@@H](Cc1ccc(O[S+](=O)([O-])c2cccc3cccnc23)cc1)C(=O)N1CCN(c2ccccc2)CC1	.	.	-13%	.	.	.
CN1CCN(c2cccc(Nc3nn4c(=O)c5ccc(N(C)C)cc5nc4s3)c2)CC1	.	.	50µM*	.	.	.
CC(C)(C)c1ccc(-c2ccc(=O)n(CC(=O)NCCc3ccccc3)n2)cc1	.	.	15%	.	.	.
Cc1cc(C)cc(Oc2ccc(CNC(=O)[C@H](C)N)cc2C)c1	.	.	1%	.	.	.
Cc1ccc(CN2C(=O)SC(Nc3ccc(Cl)cc3)C2=O)cc1 (stereo not drawn)	i	61*	4%	i	5%	i
CCC(CC)C(=O)NCCc1nc2ccccc2n1CCOc1ccc(C)cc1	.	.	8%[57.5 µM]	.	.	.
CCOC(=O)c1c(-c2ccc(C)o2)csc1NC(=O)CSc1nnnn1-c1ccccc1	.	.	3.5µM*	.	.	.
Cc1cncn1CCc1nc2c3ccccc3nc(SCC(=O)Nc3ccc(F)cc3)n2n1	i	-10	2%	i	1%	i
Oc1ccc2ccccc2c1SSc1c(O)ccc2ccccc12	.	50	8.9µM*!	.	.	.
